Reference: PubChem BioAssay (NCI)
The panel holds about 79,000 compounds, 15% with a hit somewhere; the sample as a whole holds those more often. Active and inactive are the calls of the source. No stated cut-off is given here; in the data, active means growth inhibition above about 70%; inactive means the rest.

Legend:
[1] = NCI Yeast Anticancer Drug Screen. Data for the rad50 strain (AID 155);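 further: 0% = growth of vehicle-only cultures of the same strain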; conditions: S. cerevisiae rad50 strain growth inhibition; at 50.0 µM; stronger effect = higher value
How it was run: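 Cells are treated with compound, grown, and their growth is then scored against vehicle-only cultures of the same repair-deficient yeast strain.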

[2] = NCI Yeast Anticancer Drug Screen. Data for the mec2-1 strain (AID 157); conditions: S. cerevisiae mec2-1 strain, at 50.0 µM, stronger effect = higher value
How it was run: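 Strain: mec2-1 (DNA repair/cell cycle alteration). Compound exposure, then growth measured; inhibition expressed relative to vehicle.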

[3] = NCI Yeast Anticancer Drug Screen. Data for the sgs1 mgt1 strain (AID 161);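 further: 0% = growth of cultures given vehicle only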; conditions: S. cerevisiae sgs1 mgt1 strain, at 50.0 µM, stronger effect = higher value
How it was run: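 Genetically altered yeast, compound exposure, growth inhibition relative to vehicle.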

[4] = NCI Yeast Anticancer Drug Screen. Data for the cln2 rad14 strain (AID 165);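 further: 0% = growth equal to vehicle treated cultures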; conditions: S. cerevisiae cln2 rad14 strain, at 50.0 µM, stronger effect = higher value
How it was run: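 Compounds are applied to the cln2 rad14 yeast strain, and growth is then compared with that of vehicle-treated cultures to give inhibition.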

[5] = NCI Yeast Anticancer Drug Screen. Data for the bub3 strain (AID 167); conditions: S. cerevisiae bub3 mutant strain, at 50.0 µM, stronger effect = higher value
How it was run: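 Part of a panel of yeast mutants defective in DNA damage repair or cell cycle regulation. Each strain is grown with compound, and inhibition is calculated relative to solvent-treated cultures.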

[6] = NCI Yeast Anticancer Drug Screen. Data for the mlh1 rad18 strain (AID 175); conditions: S. cerevisiae mlh1 rad18 strain growth inhibition; at 50.0 µM; stronger effect = higher value
How it was run: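 Read-out is yeast growth inhibition, calculated against vehicle-only controls. The compound was applied to a strain engineered with DNA damage repair alterations.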

Measured: growth inhibition

COC1(CCO)CC=CCC1(CCO)OC (stereo not drawn)
inactive: [1] -2.45% | [2] -20.4% | [3] -19.3% | [4] 13.3% | [5] -19.4% | [6] -7.9%

CN(C)CCCNC(=O)N/N=C/c1ccc(O)cc1
inactive: [1] -10.2% | [2] -25.1% | [3] 7% | [4] 17.8% | [5] 1.65% | [6] -25.2%

CCCCCCC(NC(C)=O)C(=O)O (stereo not drawn)
inactive: [1] 3.85% | [2] -4.7% | [3] 13.9% | [4] 6.35% | [5] 4.3% | [6] 3.5%

OC1CCCC2OC2CC1 (stereo not drawn)
inactive: [1] 0.4% | [2] 6.55% | [3] -9.5% | [4] 11.7% | [5] 7.25% | [6] 13.9%

Cc1cc2c(=O)c(C(=O)O)c[nH]c2cc1-n1cccc1
inactive: [1] 41.8% | [2] 23.6% | [3] 45% | [4] 15.7% | [5] 36.3% | [6] 33.2%

CC(=O)OCc1ccc(C)cc1
inactive: [1] -9.05% | [2] 6.6% | [3] -12.7% | [4] -32.8% | [5] -14.9% | [6] 0.3%

CCCCCC/C=C/CCCCCCCC(=O)O
inactive: [1] 3.15% | [2] -25.1% | [3] 5.3% | [4] -9.9% | [5] -1.75% | [6] -16.9%

Nc1ccc(C(=O)NN2C(=O)C(Cl)C2c2ccccc2)cc1 (stereo not drawn)
inactive: [1] -30.2% | [2] -31.8% | [3] -62.5% | [4] -1.8% | [5] -30.4% | [6] -38.2%

CC1=CC(=O)c2cc(C)ccc2C1=O
inactive: [1] 6.1% | [2] -15% | [3] -8.35% | [4] -32.5% | [5] -2.95% | [6] -3.25%

CC(C)C1OC2(CCCCC2)OCC1(C)C (stereo not drawn)
inactive: [1] 23.2% | [2] 14.8% | [3] 8.25% | [4] -8.35% | [5] 21.1% | [6] 23.4%

Cc1ccc(S(=O)(=O)N/N=C2\CCC3(C)C(=CCC4C3CCC3(C)C(C(C)CCCC(C)C)CCC43)C2(C)C)cc1 (stereo not drawn)
inactive: [1] 0.45% | [2] -1.2% | [3] -11.2% | [4] 2.75% | [5] -7.95% | [6] -0.1%

N/C(=N\N=C\c1ccccn1)NO
inactive: [1] 1.05% | [2] -12.6% | [3] -5.35% | [4] -6.95% | [5] -6.15% | [6] 0.7%

Cc1ccc(C(N)=Nc2ccccc2)cc1
inactive: [1] 0.65% | [2] 0% | [3] -0.3% | [4] -2.85% | [5] 3.3% | [6] 23.4%

CCCCC[N+]1([O-])CCOCC1
inactive: [1] 4.05% | [2] -4.1% | [3] -7.1% | [4] -24.4% | [5] -3.1% | [6] 1.05%

N#CS[C@@H]1CCC[C@H]1O
inactive: [1] -0.85% | [2] -6.25% | [3] -18.5% | [4] -18% | [5] 1.65% | [6] -20.1%

COc1cc(C)cc2c1C(=O)C(Br)=CC2=O
active: [1] 91.2% | [2] 92.3% | [3] 91.9% | [4] 91.8% | [5] 91.8% | [6] 89.8%

O=C(CCC(=O)Nc1ccccc1[N+](=O)[O-])CC(=O)c1ccc(Br)cc1
inactive: [1] 4.85% | [2] 7.75% | [3] -2.95% | [4] 9.3% | [5] -13.1% | [6] 6.15%

CC1=CC(C)S(=O)(=O)C1 (stereo not drawn)
inactive: [1] -38.4% | [2] -46.2% | [3] -89.1% | [4] -5.7% | [5] -57.8% | [6] -16.7%

CC(C)(C)OC(=O)CC(NC(=O)OC(C)(C)C)C(=O)N[C@@H]1CCCC[C@H]1C(=O)OCc1ccccc1 (stereo partly drawn)
inactive: [1] 8.3% | [2] 15.2% | [3] 9.55% | [4] 8.35% | [5] 14.7% | [6] 23.1%

CCCCCCCCCCCCCCCCCCOC(=O)C1CCCN1 (stereo not drawn)
inactive: [1] -10% | [2] 22.9% | [3] 12.8% | [4] 3.15% | [5] 12.4% | [6] 8.6%

COc1ccc(C2=C(c3ccccc3)C(C)(C)Oc3ccc4ccccc4c32)cc1
inactive: [1] -44.8% | [2] -0.05% | [3] -5.9% | [4] 14.2% | [5] -2.8% | [6] -7.3%

O=C(Cc1ccccc1)N/N=C(/c1nc2ccc([N+](=O)[O-])cc2[nH]c1=O)C(O)c1ccco1 (stereo not drawn)
inactive: [1] -0.95% | [2] -9.75% | [3] -4.85% | [4] -79.2% | [5] -6.25% | [6] -2.8%

CCOc1ccccc1NC(=O)CC(C)=O
inactive: [1] 14.3% | [2] 20.6% | [3] 22.2% | [4] 1.9% | [5] 33.3% | [6] 10.4%

NC(=O)c1ncn(C2OC(CO)C(O)C2O)c1NC=O (stereo not drawn)
inactive: [1] 1.95% | [2] -3.9% | [3] -2.25% | [4] 7.6% | [5] 9.85% | [6] 17.9%

COc1ccccc1NC(=O)/C(=C\n1c(=S)[nH]c2ccc([N+](=O)[O-])cc21)C(C)=O
inactive: [1] -9.7% | [2] -10.4% | [3] 2.55% | [4] -6.25% | [5] 4.95% | [6] -4.15%

CCOc1nc(SCC)nc2c1cnn2-c1ccccc1
inactive: [1] -8.45% | [2] -26.4% | [3] -9.9% | [4] -15.8% | [5] -1.2% | [6] -19.5%

Cc1cc(N(CCC#N)CCC#N)ccc1/C=C(\NC(=O)/C=C/c1ccccc1)C(=O)Nc1ccc(Cl)cc1
inactive: [1] -7.1% | [2] -15.1% | [3] 2.2% | [4] 1.7% | [5] 3.9% | [6] -1.65%

CC(=O)NC1CC(C)(C)NC(C)(C)C1
inactive: [1] -18.6% | [2] -30.2% | [3] 3.45% | [4] 10.5% | [5] 0.5% | [6] -9.25%

O=C1c2c(O)cccc2C(C(=O)CCCC(=O)C2c3cccc(O)c3C(=O)c3c(O)cccc32)c2cccc(O)c21
inactive: [1] -1.55% | [2] 13.2% | [3] 3.25% | [4] 19.9% | [5] -15.8% | [6] -0.85%

C=C1c2nc3ccccc3n2C=C(c2ccccc2)N1c1ccc([N+](=O)[O-])cc1
inactive: [1] 8.05% | [2] 41.6% | [3] 3.75% | [4] 13.6% | [5] 22.4% | [6] 27.9%

COc1ccc(CC2=NCCc3cc(OCc4ccccc4)c(OC)cc32)cc1OCc1ccccc1
active: [5] 78.5% | [6] 93.8%
inactive: [1] 66.8% | [2] 55% | [3] 52.5% | [4] 30.6%

O=C(O)c1ccc(C2CCCCC2O)cc1 (stereo not drawn)
inactive: [1] 2.05% | [2] 6.15% | [3] -9.2% | [4] -14.6% | [5] -2% | [6] 0.3%

CCOC(=O)Cc1ccc(OC)c(OC)c1
inactive: [1] 3.45% | [2] -7.05% | [3] 3.9% | [4] -17.1% | [5] -2.8% | [6] 1.4%

CC(=O)CC1CCc2ccc3ccccc3c2C1c1cccc2ccccc12 (stereo not drawn)
inactive: [1] 2.35% | [2] 8.2% | [3] -6.85% | [4] 26.4% | [5] 2.4% | [6] 25.4%

CC(/C=C/C=C(\C)C(=O)O)=C\C=C\C=C(C)\C=C\C=C(/C)C(=O)O
inactive: [1] -0.8% | [2] -21% | [3] 3.7% | [4] 6.6% | [5] -9.05% | [6] 17.9%

O=C(NN=C1c2ccccc2-c2ccccc21)C(F)(F)F
inactive: [2] 2.05% | [3] 4.65% | [4] 31.2% | [5] 6% | [6] 21.9%
active: [1] 87%

COc1cc(/C=C2\CCC(CN(C)C)C2=O)ccc1OC(=O)c1ccccc1 (stereo not drawn)
active: [1] 86.6% | [2] 91.1% | [3] 86% | [4] 89.1% | [5] 85.2% | [6] 89.7%

O=C(O)c1ccccc1C(=O)CCC(=O)c1ccccc1C(=O)O
inactive: [1] -43.5% | [2] -6.75% | [3] 14.3% | [4] -8.95% | [5] -0.05% | [6] 1.25%
